Several values for one entry are separate records, joined by “and”; a condition that tells them apart may be missing. Equal entries are not always repeated. This is part of a sample that, as a whole, favours compounds with a hit. Of some 83,000 tested, about 20% had one in any assay.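 Testing used 96-well plates and a 48-hour single-concentration exposure. Example: -40 means 40% of the starting cells died.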 Activity calls are given as the source filed them. The calls were made as follows: active = growth percent below 10; inactive = the rest.
Columns and labels:
Test in all cases: NCI-60 one-dose screen, 48 h (100 = growth as untreated, 0 = no growth, -100 = all killed)
Details in all cases: 10 µM unless noted
T-47D breast = test system: T-47D breast
BT-549 breast = test system: BT-549 breast
MDA-MB-435 melanoma = test system: MDA-MB-435 melanoma
SW-620 colon = test system: SW-620 colon
MCF7 breast = test system: MCF7 breast
HCT-116 colon = test system: HCT-116 colon
HCC-2998 colon = test system: HCC-2998 colon
KM12 colon = test system: KM12 colon

Measured: growth

COc1ccc(NC(=O)Nc2ccccc2CNc2nc(Nc3ccc(OCCN4CCCC4)cc3)ncc2Cl)cc1
inactive: T-47D breast 27.2% | BT-549 breast 32% | HCC-2998 colon 16.3%
active: MDA-MB-435 melanoma -70.9% | SW-620 colon 2.1% | MCF7 breast -60.5% | HCT-116 colon -20.1% | KM12 colon 0.945%

COc1ccc(C/C(C)=C(/c2ccc(OCCN3CCCCCC3)cc2)c2ccc(OC(=O)c3ccccc3)cc2)cc1
inactive: T-47D breast 71.9% | BT-549 breast 106% | MDA-MB-435 melanoma 104% | SW-620 colon 98.4% | MCF7 breast 60.5% | HCT-116 colon 93.3% | HCC-2998 colon 105% | KM12 colon 120%

O=C(Nc1ccc2ncsc2c1)c1csc(Nc2ccc3[nH]ncc3c2)n1
active: MDA-MB-435 melanoma -27.1%
inactive: T-47D breast 36.4% | BT-549 breast 73.4% | SW-620 colon 20.9% | MCF7 breast 21.6% | HCT-116 colon 47.5% | HCC-2998 colon 72.5% | KM12 colon 30.9%

CCN1C(=O)/C(=c2\sc3n(c2=O)C2C(NN=3)N(CC)C(=O)N2CC)c2ccccc21 (centres undefined)
active: MDA-MB-435 melanoma -32.6% | HCT-116 colon 9.36%
inactive: T-47D breast 39.5% | BT-549 breast 17.8% | SW-620 colon 29.7% | MCF7 breast 26% | HCC-2998 colon 30% | KM12 colon 13.7%

O=C(c1cccc(Br)c1)N1CCN(c2ccnc3cc(Cl)ccc23)CC1
inactive: T-47D breast 44.4% | BT-549 breast 112% | MDA-MB-435 melanoma 90.2% | SW-620 colon 101% | MCF7 breast 88.7% | HCT-116 colon 84.5% | HCC-2998 colon 109% | KM12 colon 96.4%

CC(=O)c1c(C)nc(SCC(=O)Nc2ccc(Cl)cc2)n1-c1ccc(Cl)cc1
inactive: T-47D breast 72.1% | BT-549 breast 92.1% | MDA-MB-435 melanoma 89.6% | SW-620 colon 87.6% | MCF7 breast 82.9% | HCT-116 colon 67.7% | HCC-2998 colon 102% | KM12 colon 98.5%

C=C1C(=O)O[C@@H]2[C@H]3[C@H](COC(C)=O)[C@@H](OC(C)=O)C[C@H]3C(=C)[C@@H](O)C[C@@H]12
inactive: T-47D breast 90.5% | BT-549 breast 94.2% | MDA-MB-435 melanoma 101% | SW-620 colon 84.4% | MCF7 breast 76.8% | HCT-116 colon 75.7% | HCC-2998 colon 109% | KM12 colon 99.8%

c1ccc(Cc2cccc[n+]2C(c2ccccc2)c2ccccc2)cc1
inactive: BT-549 breast 29.8% | MDA-MB-435 melanoma 40% | SW-620 colon 81.2% | MCF7 breast 34.6% | HCT-116 colon 49.2% | HCC-2998 colon 40.7% | KM12 colon 42.4%
active: T-47D breast 3.66%

CCN(CC)CCOc1ccccc1C
inactive: T-47D breast 98.3% | BT-549 breast 102% | MDA-MB-435 melanoma 106% | SW-620 colon 107% | MCF7 breast 100% | HCT-116 colon 98.3% | HCC-2998 colon 107% | KM12 colon 107%

CS(=O)(=O)Nc1cc(-c2ccc3ncnc(Nc4ccc(F)c(Cl)c4)c3c2)cnc1Cl
active: T-47D breast -7.45% | BT-549 breast -21.7% | MDA-MB-435 melanoma 9.94% | MCF7 breast 5.44% | HCT-116 colon 1.28% | KM12 colon 7.66%
inactive: SW-620 colon 13.8% | HCC-2998 colon 16.1%

COc1cc2c(cc1OCCCOC1=C=C=C(c3ccc4c(c3)c3cc(-c5ccc(OCCCOc6cc7c(cc6OC)C(=O)N6CCC[C@H]6C=N7)cc5)ccc3n4S(=O)(=O)c3ccc(C)cc3)C=C1)N=C[C@@H]1CCCN1C2=O
active: SW-620 colon 6.31% | HCC-2998 colon -43.2%
inactive: T-47D breast 37.1% | BT-549 breast 277% | MDA-MB-435 melanoma 44.5% | MCF7 breast 23% | HCT-116 colon 136% and 11.4% | KM12 colon 42.1%

COc1cc(NC2CCCCC2O)c2nc(-c3ccc(Cl)cc3)ccc2c1 (centres undefined)
inactive: T-47D breast 78.5% and 86.5% | BT-549 breast 108% and 97.5% | MDA-MB-435 melanoma 68.4% and 86.5% | SW-620 colon 78.9% and 86.7% | MCF7 breast 51.8% and 59.4% | HCT-116 colon 69.6% and 77.2% | HCC-2998 colon 91.8% and 93% | KM12 colon 54.9% and 68.3%

Clc1cccc(Nc2ncnc3ccc(-c4cncc(-n5cnnn5)c4)cc23)c1
inactive: T-47D breast 44.8% | BT-549 breast 44.9% | MDA-MB-435 melanoma 89.8% | SW-620 colon 96.8% | MCF7 breast 67.7% | HCT-116 colon 38.1% | HCC-2998 colon 93.6% | KM12 colon 91.4%

CC[C@H](C)[C@H](NC(=O)[C@@H](N)CCC(N)=O)C(=O)N[C@@H](Cc1ccc(O)cc1)C(=O)N[C@@H](CCCCN)C(=O)N[C@@H](CCCCN)C(=O)N[C@@H](Cc1ccc(O)cc1)C(=O)N[C@@H](CCCNC(=N)N)C(=O)N[C@H](C(=O)N[C@@H](Cc1c[nH]c2ccccc12)C(=O)N[C@@H](Cc1ccc(O)cc1)C(=O)N[C@@H](CCCNC(=N)N)C(=O)N[C@@H](CCCCN)C(=O)N[C@@H](C)C(=O)N[C@@H](Cc1c[nH]c2ccccc12)C(=O)N[C@@H](CCCCN)C(=O)N[C@H](C(=O)N[C@@H](CC(C)C)C(=O)NCC(=O)N[C@@H](CCCCN)C(=O)N[C@H](C(N)=O)C(C)C)C(C)C)[C@@H](C)O
active: T-47D breast -47% | MCF7 breast -68.3% | KM12 colon -33%
inactive: BT-549 breast 16.3% | MDA-MB-435 melanoma 17.9% | SW-620 colon 47.2% | HCT-116 colon 28.7% | HCC-2998 colon 87.5%

O=C([C@H]1C[C@H]1c1ccc(S(F)(F)(F)(F)F)cc1)N1CCN(c2cc(Cl)ccc2C(F)(F)F)CC1
inactive: T-47D breast 74.9% | BT-549 breast 106% | MDA-MB-435 melanoma 102% | SW-620 colon 95.9% | MCF7 breast 89.6% | HCT-116 colon 60.2% | HCC-2998 colon 96.9% | KM12 colon 82.5%

FC(F)(F)Sc1ccc(/C=C/c2cc(/C=C/c3ccc(SC(F)(F)F)cc3)n(-c3ccccc3)n2)cc1
inactive: T-47D breast 84.3% | BT-549 breast 103% | MDA-MB-435 melanoma 91.7% | SW-620 colon 94.9% | MCF7 breast 89% | HCT-116 colon 94.3% | HCC-2998 colon 101% | KM12 colon 95.2%

CCOC(=O)c1cnn(CC(O)CC)c1NC(=O)NCc1ccccc1C(F)(F)F (centres undefined)
inactive: T-47D breast 86.7% | BT-549 breast 84.4% | MDA-MB-435 melanoma 105% | SW-620 colon 108% | MCF7 breast 93.7% | HCT-116 colon 78.5% | HCC-2998 colon 100% | KM12 colon 103%

COCCOc1cc2ncnc(N3CCN(S(=O)(=O)c4ccccc4Cl)CC3)c2cc1OCCOC
inactive: T-47D breast 80.6% | BT-549 breast 89.5% | MDA-MB-435 melanoma 10.5% | SW-620 colon 79.9% | MCF7 breast 49.3% | HCT-116 colon 89.7% | HCC-2998 colon 79.6% | KM12 colon 69.7%

COc1ccc(/C(C)=C(\c2ccc(OCCN3CCOCC3)cc2)c2ccc(OC(=O)C3CCCCC3)cc2)cc1
inactive: T-47D breast 77.9% | BT-549 breast 112% | MDA-MB-435 melanoma 105% | SW-620 colon 102% | MCF7 breast 75.4% | HCT-116 colon 105% | HCC-2998 colon 107% | KM12 colon 98.1%

CCCCC(NC(=O)CN1C(=O)/C(=C/C(C)=C/c2ccccc2)SC1=S)C(=O)O (centres undefined)
inactive: T-47D breast 105% | BT-549 breast 112% | MDA-MB-435 melanoma 104% | SW-620 colon 94.6% | MCF7 breast 93.3% | HCT-116 colon 98.5% | HCC-2998 colon 110% | KM12 colon 102%

COc1ccc(C2=C(CN)C(O)NC(=NCC(=O)c3ccc4ccccc4c3)N2)cc1 (centres undefined)
inactive: T-47D breast 101% | BT-549 breast 99% | MDA-MB-435 melanoma 103% | SW-620 colon 112% | MCF7 breast 96.2% | HCT-116 colon 92.7% | HCC-2998 colon 107% | KM12 colon 97.2%

c1cc(NCCCCN2CCOCC2)c2ccc3c(ccc4c(NCCN5CCOCC5)ccnc43)c2n1
active: SW-620 colon -16.5%
inactive: T-47D breast 94.9% | BT-549 breast 103% | MDA-MB-435 melanoma 98.5% | MCF7 breast 58.5% | HCT-116 colon 48.4% | HCC-2998 colon 87.8% | KM12 colon 92.1%

C[N+]1=C(/C=C\C=C\c2ccccc2)C(C)(C)c2ccccc21
inactive: BT-549 breast 22.5% | SW-620 colon 19.8% | HCT-116 colon 14.3% | HCC-2998 colon 47.9% | KM12 colon 22.2%
active: T-47D breast -1.09% | MDA-MB-435 melanoma 9.04% | MCF7 breast 7.58%

CCOC(=O)CC1CSC(c2cccc(Cl)c2)=N1 (centres undefined)
inactive: T-47D breast 102% | BT-549 breast 111% | MDA-MB-435 melanoma 112% | SW-620 colon 108% | MCF7 breast 87.8% | HCT-116 colon 97.2% | HCC-2998 colon 82.7% | KM12 colon 108%

CCOc1ccccc1NC(=O)c1cc2ccccc2cc1O
inactive: T-47D breast 51.7% | BT-549 breast 85% | MDA-MB-435 melanoma 49.4% | SW-620 colon 64.7% | MCF7 breast 70.3% | HCT-116 colon 31.9% | HCC-2998 colon 76.3% | KM12 colon 33.6%

COc1cc(-c2[nH]ncc2Nc2ccc(Cl)cc2)cc(OC)c1OC
inactive: T-47D breast 46.4% | BT-549 breast 29.8% | MDA-MB-435 melanoma 55.5% | SW-620 colon 82.6% | MCF7 breast 41.9% | HCT-116 colon 58.4% | HCC-2998 colon 83.4% | KM12 colon 63.5%

O=C(CCCCCCCCC(=O)N/N=C\c1ccccc1O)N/N=C\c1ccccc1O
inactive: T-47D breast 18.1% | BT-549 breast 26.9% | MDA-MB-435 melanoma 33.8% | SW-620 colon 30.2% | MCF7 breast 16.9% | HCT-116 colon 13% | HCC-2998 colon 44.8% | KM12 colon 26.5%

COc1ccc(/C=N/NC(=O)CN2CCN(c3cc4c(cc3F)c(=O)c(C(=O)O)cn4C3CC3)CC2)cc1O
inactive: T-47D breast 96.6% | BT-549 breast 107% | MDA-MB-435 melanoma 107% | SW-620 colon 102% | MCF7 breast 92.6% | HCT-116 colon 93.4% | HCC-2998 colon 99.2% | KM12 colon 102%
